Measurements as given in PubChem BioAssay.
Activity calls are given as the source filed them. The rule behind the calls is not given here.

Assay: inhibition of Brca1/Bard1 split-luciferase complementation, confirmation, counter-screen for Mdm2/MdmX interaction inhibitor project, luminescence, single concentration (AID 504668)
Settings: Brca1/Bard1 bimolecular luciferase complementation counterscreen, at 8 µM, hits give high values

| SMILES | inhibition |
| --- | --- |
| CCN(CC)C(=O)C1CCCc2c1[nH]c1ccc(Cl)cc21 (stereo not given) | 34.6% (active) |
| Cc1ccc(NC(=O)c2cc3ccccc3oc2=O)cc1S(=O)(=O)N(C)C | 25.9% (active) |
| CCOc1ccc(N=Nc2ccc(O)c3ncccc23)cc1 | 23.3% (active) |
| CCCC(O)(CCC)C(=O)NN(C(=O)CCl)c1cccc(C)c1 | 23.7% (active) |
| Cc1ccc(-c2csc(=Nc3cccnc3)n2CCCn2ccnc2)cc1C | 24.3% (active) |
| O=[N+]([O-])c1ccc2ncnc(Nc3ccc4c(c3)OCCO4)c2c1 | 29.6% (active) |
| CCOC(=O)Cn1c(-c2nonc2NC(=O)c2ccccc2F)nc2ccccc21 | 34.7% (active) |
| COc1ccc(CCNC(=O)c2cc3c(=O)n4ccccc4nc3n(Cc3ccco3)c2=N)cc1OC | 26.2% (active) |
| CCc1ccc(/C=C/C(=O)c2c(C)cc(C)[nH]c2=O)cc1 | 30.6% (active) |
| CC1=NN(c2ccccc2)C(=O)/C1=C\C=C\c1ccccc1 | 28.9% (active) |
| CCOC(=O)COc1ccc(/C=C/[N+](=O)[O-])c(OCC(=O)OCC)c1 | 23.7% (active) |
| CC(=O)/C(C#N)=C1\NC(=O)C(Cc2cc(Cl)ccc2Cl)S1 (stereo not given) | 31.2% (active) |
| N#CC(c1ccc(Cl)cc1)c1ccc2c(C(F)(F)F)cc(C(F)(F)F)nc2n1 (stereo not given) | 24% (active) |
| C=CCNC(=S)N/N=C(\C)c1ccccn1 | 31.6% (active) |
| CCn1c(SCc2c(Cl)cccc2Cl)nc2nc3c(cc2c1=O)CCCC3 | 35.8% (active) |
| Oc1c(C(c2cccs2)N2CCN(c3ccccc3)CC2)ccc2cccnc12 (stereo not given) | 23.1% (active) |
| COc1ccc(O)c(/C=N/NC(=O)c2ccc(OCc3cccc(Br)c3)cc2)c1 | 32.8% (active) |
| CCCSc1nnc(NC(=O)Nc2ccc(F)cc2)s1 | 28.5% (active) |
| CCOC(=O)/C=C/C(=O)Nc1ccc(Oc2ccccc2)cc1 | 24.1% (active) |
| CC(=O)NC(c1ccc(C)cc1)c1cc([N+](=O)[O-])c2cccnc2c1O (stereo not given) | 25% (active) |

| SMILES | inhibition |
| --- | --- |
| CC(=O)N(C(C)=O)c1ncc2c([nH]c3ccccc32)c1C#N | 33.1% (active) |
| COC1(OC)C(/C=C/c2ccc(C)cc2)C(C#N)(C#N)C1(OC)OC (stereo not given) | 35.3% (active) |
| Cc1cccn2c(=O)c3cc(C(=O)NCCN4CCOCC4)c(=N)n(Cc4ccc(F)cc4)c3nc12 | 34.8% (active) |
| Oc1ccccc1/C=N/Nc1nccnc1Cl | 30.8% (active) |
| COc1ccc2cc3c(N)nn(C(=O)c4cccc([N+](=O)[O-])c4)c3nc2c1 | 32.1% (active) |
| CCCCCCCCn1c2c(c(=N)c3ccccc31)CCC2 | 27.2% (active) |
| Cc1conc1NC(c1cccs1)c1ccc2cccnc2c1O (stereo not given) | 31.8% (active) |
| Cn1nnnc1Sc1ncnc2scc(-c3ccccc3Br)c12 | 25% (active) |
| Cc1ccc(CNC(=O)c2ccc3c(=O)c(O)c(-c4ccc(C)cc4)[nH]c3c2)cc1 | 29% (active) |
| Cc1oc(-c2ccccc2Cl)nc1CSCC(=O)N1CCCC1 | 25.7% (active) |
| O=C(Nc1cc(Cl)ccc1O)c1snnc1-c1ccccc1 | 23% (active) |
| COc1cccc(/C=N/NC(=O)c2cc(-c3cccn3C)n[nH]2)c1O | 32.4% (active) |
| O=C(CCCN1C(=O)/C(=C\c2ccco2)SC1=S)Nc1cccc2ccccc12 | 28.5% (active) |
| CN(CC1CCCO1)S(=O)(=O)c1ccc(C(=O)Nc2nc(-c3ccccn3)cs2)cc1 (stereo not given) | 27.4% (active) |
| COC(=O)c1ccc(Sc2nnnn2-c2ccccc2)c([N+](=O)[O-])c1 | 23% (active) |
| COc1ccc(NC(=O)Nc2cccc3c2O[C@H](CN(C)Cc2ccc(-c4ccccc4)cc2)[C@@H](C)CN([C@H](C)CO)C3=O)cc1 | 31% (active) |
| C#CCn1c(=NC(=O)c2ccc(S(=O)(=O)N3CCc4ccccc4C3)cc2)sc2cc(S(N)(=O)=O)ccc21 | 23% (active) |
| COc1ccc(-c2oc3ncnc(NCCCN(C)C)c3c2-c2ccc(OC)cc2)cc1 | 28.6% (active) |
| CCc1ccccc1OCC(=O)Nc1nc(-c2cccnc2)cs1 | 35.6% (active) |
| CCOC(=O)CSC1=NC(=O)/C(=C/c2ccc(OC)cc2)S1 | 32.1% (active) |
